Assay outcomes deposited in PubChem by Buhrlage Lab, Dana-Farber Cancer Institute and Novartis Institutes for BioMedical Research (Cambridge, Mass).
USP8 inh: inhibitors of human USP8 deubiquitinase | inhibition, % at 20 µM | Ubiquitin carboxyl-terminal hydrolase 8 (Homo sapiens), P40818 | purified USP8, Ub-rhodamine cleavage fluorescence, 30 min | actives 4.2% (n = 47,000)
USP10 block: inhibitors of human USP10 deubiquitinase; Ubiquitin carboxyl-terminal hydrolase 10 (Homo sapiens), Q14694; purified USP10, Ub-rhodamine fluorescence, 60 min; inhibition, % at 20 µM; actives 1.1% (n = 47,000)
USP28 inh: inhibitors of human USP28 deubiquitinase; AID 1645857, 2021; inhibition, % at 25 µM; purified USP28, Ub-rhodamine cleavage fluorescence, 30 min; actives 3% (n = 47,000); Ubiquitin carboxyl-terminal hydrolase 28 (Homo sapiens), Q96RU2
USP17 block: inhibitors of human USP17 deubiquitinase; AID 1645855, 2021; actives 6.5% (n = 47,000); purified USP17, Ub-rhodamine cleavage fluorescence, 3 h; inhibition, % at 50 µM
USP30 block: inhibitors of human USP30 deubiquitinase; Ubiquitin carboxyl-terminal hydrolase 30 (Homo sapiens), Q70CQ3; purified USP30, Ub-rhodamine cleavage fluorescence; inhibition, % at 25 µM; actives 5.3% (n = 47,000); AID 1645860, 2021
OTUD3 block: inhibitors of human OTUD3 deubiquitinase. OTU domain-containing protein 3 (Homo sapiens), Q5T2D3. purified OTUD3, Ub-rhodamine fluorescence, 2 h. inhibition, % at 25 µM. actives 0.7% (n = 47,000)
Target sequence (Q5T2D3 whole entry, looked up, the tested form may be a part): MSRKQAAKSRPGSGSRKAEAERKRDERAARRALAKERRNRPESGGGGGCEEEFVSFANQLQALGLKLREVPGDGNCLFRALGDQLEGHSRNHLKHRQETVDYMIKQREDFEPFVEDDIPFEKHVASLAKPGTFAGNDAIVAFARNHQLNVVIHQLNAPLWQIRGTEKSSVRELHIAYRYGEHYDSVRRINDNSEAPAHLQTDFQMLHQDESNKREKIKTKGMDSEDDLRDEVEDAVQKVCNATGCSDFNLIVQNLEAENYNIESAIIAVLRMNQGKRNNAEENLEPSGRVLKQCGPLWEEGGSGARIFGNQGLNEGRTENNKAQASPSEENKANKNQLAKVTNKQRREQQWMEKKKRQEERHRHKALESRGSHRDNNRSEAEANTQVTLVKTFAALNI
Numbers without * were called inactive. Compounds with a hit are over-represented: about 13% of the library has one in this group of screens. Rule as the data show it: active = inhibition above about 30%; inactive = the rest.

Cc1ccc(NC2c3ccccc3C(=O)N2c2ccccn2)cc1 (centres undefined) was read as USP8 inh -24, USP10 block 1, USP28 inh 16, USP17 block -4, USP30 block -10 and OTUD3 block 4.
For COc1ccc(-n2c(SCC(=O)N3CCCC3)nc3n[nH]c(C)c3c2=N)cc1 the results were USP8 inh -1, USP10 block 0, USP28 inh -4, USP17 block 17, USP30 block -11 and OTUD3 block -4.
Screening CCNc1cc(N2CCCC(CCC(=O)NCc3ccc4c(c3)OCO4)C2)ncn1 (centres undefined) returned USP8 inh -200, USP10 block -7, USP28 inh 5, USP17 block -26, USP30 block -1 and OTUD3 block 10.
O=C(Cn1c(=O)c2ccccc2n(CC(=O)Nc2cc(Cl)cc(Cl)c2)c1=O)NCc1ccco1 was read as USP8 inh 50*, USP10 block 35*, USP28 inh 17, USP17 block 30, USP30 block 40* and OTUD3 block 12.
Screening O=C(Nc1ccc(N2CCCC2)c(S(=O)(=O)Nc2cccc(C(F)(F)F)c2)c1)c1ccc2ccccc2n1 returned USP8 inh -4, USP10 block -9, USP28 inh -7, USP17 block -22, USP30 block -85 and OTUD3 block -2.
`COc1ccc(CNC(=O)CC(c2cccc(F)c2)n2cccc2)cc1` (centres undefined) gave USP8 inh -14, USP10 block 2, USP28 inh 19, USP17 block 13, USP30 block 35* and OTUD3 block 20.
O=C(CSc1nnc(CNC(=O)c2ccccc2F)o1)Nc1ccc(Br)cc1 was read as USP8 inh 3, USP10 block 2, USP28 inh 8, USP17 block 33*, USP30 block 0 and OTUD3 block -12.
`Cc1noc(C)c1S(=O)(=O)N1CCc2[nH]nc(-c3ccccc3)c2C1` gave USP8 inh -64, USP10 block -2, USP28 inh -5, USP17 block -20, USP30 block -23 and OTUD3 block -8.
COc1cc(C2=NO[C@]3(C(=O)Nc4ccccc43)[C@H]2C(=O)c2ccc(C)cc2)ccc1OCC#N was read as USP8 inh 17, USP10 block 9, USP28 inh 5, USP17 block 43*, USP30 block 17 and OTUD3 block 9.
Screening Nc1ccc(=O)n(Cc2ccc(F)cc2)n1 returned USP8 inh 2, USP10 block 0, USP28 inh -8, USP17 block 7, USP30 block 3 and OTUD3 block 0.
Screening COc1ccc(CC(=O)NCc2cc3ccccc3s2)cc1OC returned USP8 inh -20, USP10 block -3, USP28 inh 9, USP17 block -6, USP30 block -23 and OTUD3 block -4.
For COc1ccc(CCNC(=O)[C@H](C(C)C)N2C(=O)N3CCc4c([nH]c5ccccc45)[C@@]3(C)C2=O)cc1 the results were USP8 inh 23, USP10 block 1, USP28 inh 16, USP17 block 0, USP30 block 6 and OTUD3 block 7.
Screening Cn1c(=O)c2c(SCC(=O)NCc3ccc4c(c3)OCO4)nc(-c3ccc([N+](=O)[O-])cc3)nc2n(C)c1=O returned USP8 inh -1, USP10 block 4, USP28 inh 2, USP17 block 27, USP30 block 31* and OTUD3 block -8.
Screening O=C(Nc1nc2ccc(Cl)cc2s1)C1CC1c1ccccc1 (centres undefined) returned USP8 inh -124, USP10 block -6, USP28 inh -52, USP17 block -85, USP30 block -226 and OTUD3 block -52.
`CN1[C@@H](CCC(=O)N2CCC(O)CC2)CNC(=O)[C@@H]2[C@H]1CCN2Cc1ccc(O)cc1` gave USP8 inh 66*, USP10 block -3, USP28 inh 43*, USP17 block -24, USP30 block 55* and OTUD3 block 19.
O=C(Nc1ccccc1Cl)N1CCC(c2nc3ncccc3[nH]2)CC1 was read as USP8 inh 1, USP10 block -2, USP28 inh 1, USP17 block 1, USP30 block -5 and OTUD3 block -2.
Screening N#Cc1cccc(S(=O)(=O)c2c[nH]c3cc(Cl)ccc3c2=O)c1 returned USP8 inh 57*, USP10 block 15, USP28 inh 1, USP17 block 46*, USP30 block -13 and OTUD3 block 8.
CC(=O)N1CC2(CCN(C(=O)C(C)(C)C)CC2)Nc2ccccc21 was read as USP8 inh 32*, USP10 block 1, USP28 inh -15, USP17 block 25, USP30 block -30 and OTUD3 block -6.
Screening Cc1cc(C)cc(OC(C)C(=O)Nc2ccc3nsnc3c2)c1 (centres undefined) returned USP8 inh 24, USP10 block 6, USP28 inh 7, USP17 block 13, USP30 block 5 and OTUD3 block 3.
`COc1ccc(NC(=O)Cn2c(CSc3ccc(C)cc3)nc3ccccc32)cc1` gave USP8 inh -4, USP10 block -4, USP28 inh 25, USP17 block 54*, USP30 block -112 and OTUD3 block -9.
For Cc1cccc(C(=O)NCCc2nc3ccccc3n2Cc2ccccc2F)c1 the results were USP8 inh 0, USP10 block 7, USP28 inh 2, USP17 block 17, USP30 block -5 and OTUD3 block 1.
Screening Cc1cc(C)c(-c2noc(C)n2)c(NC(=O)c2cc(F)ccc2F)n1 returned USP8 inh 6, USP10 block 0, USP28 inh -2, USP17 block 4, USP30 block -1 and OTUD3 block -3.
`COc1ccc(-n2ccnc(SCc3ccc(Cl)cc3)c2=O)cc1` gave USP8 inh 0, USP10 block 12, USP28 inh 36*, USP17 block 33*, USP30 block 15 and OTUD3 block -1.
`O=C(Nc1ccccc1F)C1=NOC2(CCNCC2)C1` gave USP8 inh -3, USP10 block -4, USP28 inh 39*, USP17 block 34*, USP30 block 34* and OTUD3 block 21.
Screening Cn1ccc2c(cc(C(=O)NC3CCCCCC3)n2C)c1=O returned USP8 inh -130, USP10 block 3, USP28 inh -4, USP17 block -18, USP30 block -14 and OTUD3 block 0.
For COc1ccc(NC(=O)CS(=O)c2ccc(Cl)c(Cl)c2)cc1 (centres undefined) the results were USP8 inh 8, USP10 block -1, USP28 inh 11, USP17 block 5, USP30 block 47* and OTUD3 block 13.
COc1ccc(-c2cn3c(C)c(C(=O)Nc4cccc(C(C)=O)c4)sc3n2)cc1 was read as USP8 inh 0, USP10 block -9, USP28 inh -65, USP17 block -26, USP30 block -68 and OTUD3 block -24.
